Screen size: about 360,000 compounds; about 4,600 (1.3%) were called active. This is one part of a sample in which actives are shown more often than they occur. Values without a mark were called inactive.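 The calls were made as follows: active = percent inhibition above its own plate's cutoff, namely the mean of that plate's compound wells plus 3 SD; inactive = the rest.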

In the assay the target is Muscarinic acetylcholine receptor M1 (Homo sapiens) (UniProt P11229). Description: CHRM1 blockers of acetylcholine calcium response – CHO-K1 cells, Fluo-8 calcium fluorescence, 1536-well, primary screen (AID 588852).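 Also: peak over basal fluorescence ratio during 140 s after agonist addition; 0% = ACh EC80 plus DMSO and 100% = DMSO alone without agonist.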 The following applies: CHO-K1 hM1, Fluo-8 calcium fluorescence, ACh EC80 antagonist; at 3 µM; hits give high values.
Chain of Muscarinic acetylcholine receptor M1 (Homo sapiens) (P11229 whole entry, looked up): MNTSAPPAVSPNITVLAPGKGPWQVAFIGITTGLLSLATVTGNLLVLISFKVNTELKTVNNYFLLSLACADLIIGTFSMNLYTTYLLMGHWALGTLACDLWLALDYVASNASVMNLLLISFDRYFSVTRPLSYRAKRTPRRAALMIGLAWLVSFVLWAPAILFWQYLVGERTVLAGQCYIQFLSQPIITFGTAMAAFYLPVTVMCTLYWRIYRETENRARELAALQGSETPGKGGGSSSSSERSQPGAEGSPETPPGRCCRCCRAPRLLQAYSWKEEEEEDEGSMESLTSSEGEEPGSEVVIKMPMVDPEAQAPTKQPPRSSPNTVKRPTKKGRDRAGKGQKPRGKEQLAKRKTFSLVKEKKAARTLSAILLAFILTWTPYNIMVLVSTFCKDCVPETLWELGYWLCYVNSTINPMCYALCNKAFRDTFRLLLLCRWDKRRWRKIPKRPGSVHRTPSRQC
As to `C/C(O)=C\c1nc(=O)c2c(C)cc(C)nc2n1-c1ccccc1`, the inhibition (commonly the drop in the measured response relative to a control, in per cent) is -3.66%.
The result for `CSCCC(NC(=O)COc1ccccc1)C(=O)Nc1ccc(C)cc1` (configuration not stated) reads -7.4%; that for `CC(=O)Nc1ccc(Nc2ncnc3c2nnn3Cc2ccccc2Cl)cc1`, -1.5%.
The result for `Cc1ccc(N(Cc2cc(=O)[nH]c3ccccc23)C(=O)CCl)cc1` reads 41.3% (active).
The result for `O=C(CSc1nc2ncccc2[nH]1)Nc1ccc2c(c1)OCCO2` reads -2.03%; that for `CC(C)c1ccc2oc(=O)cc(CN3CCN(Cc4ccccc4)CC3)c2c1`, -7.34%; that for `O=C(C1CCC1)N1CCc2cc(S(=O)(=O)NCc3cccnc3)ccc21`, -15.2%.
`COc1cc(C(=S)N2CCOCC2)ccc1O`: the inhibition is 0.12%.
The result for `Cc1nn(-c2ccccc2)c2sc(C(=O)N(Cc3ccco3)C(C)C(=O)NC(C)(C)C)cc12` (configuration not stated) reads -7.09%.
As to `CCCC[C@@H]1CN=C(N)N1CCc1cccc(F)c1`, the inhibition is 18.6%.
The result for `CCN(Cc1ccncc1)C(=O)c1cccc(S(=O)(=O)N2CCOCC2)c1` reads -4%; that for `CC(C)(C)n1nnnc1C(c1cccs1)N(Cc1cccnc1)CC1CCCO1` (configuration not stated), 79.4% (active); that for `O=C(Cc1ccc(Cl)cc1)NC(=S)Nc1ccccc1O`, 64.7% (active).
Regarding `CC(=O)c1c(C)[nH]c(C(=O)COC(=O)c2cccc(S(=O)(=O)N(C)c3ccccc3)c2)c1C`, the inhibition was 57% (active).
The result for `COc1ccccc1N1CCN(c2ncnc3sc(C)c(-c4ccccc4)c23)CC1` reads -8.38%.
The result for `O=C(Cn1cc(C(F)(F)F)ccc1=O)Nc1ccc2c(c1)OCCO2` reads -0.29%.
The result for `CCOC(=O)C1=CCC(c2ccc(F)cc2)N(S(=O)(=O)c2ccc(C)cc2)C1` (configuration not stated) reads 34% (active); that for `CCOC(=O)/C(N=Nc1cc(C(=O)O)cc(C(=O)O)c1)=C(\O)CCl`, -12%; that for `COc1ccc(Nc2cc(=O)n(-c3ccccc3)c3c2c(=O)n(C)c(=O)n3C)cc1`, 12.9%.
For `CC(C)C(=O)Nc1nnc(Sc2ccc(N(C)C)cc2)s1`, the inhibition is -14.1%.
The result for `CCc1nc2c(OCc3ccc(F)c(F)c3)cccn2c1N(C)C(=O)c1ccco1` reads -7.6%; that for `Cc1cc2cc(CNC(=O)c3ccc(S(=O)(=O)N4CCOCC4)cc3)ccc2[nH]1`, 59.4% (active); that for `Clc1cccc(Cl)c1Cn1nnc(-c2cccs2)n1`, -2.1%.
The result for `CN1C(=O)c2ccc(NC(=O)c3c(F)c(F)c(F)c(F)c3F)cc2C1=O` reads -10%; that for `CC(=O)Nc1ccc(-c2csc(NC(=O)Nc3ccccc3)n2)cc1`, 38.3% (active).
The result for `COc1ccc(-c2cnc3c(c2)C(=O)N([C@H](C)CO)C[C@@H](C)[C@H](CN(C)Cc2ccccc2)O3)cc1` reads 79.4% (active); that for `CCCCN1C(=O)/C(=C/C=C2/C=Cc3ccccc3N2CC)SC1=S`, -7.59%.
On to `COc1ccc(NC(=O)c2cc(-c3cc(OC)c(OC)c(OC)c3)nc3ccccc23)c(OC)c1`, for which the inhibition is -10.6%.
The result for `Nc1cc(C(F)(F)F)ccc1N1CCOCC1` reads 3.72%; that for `COc1ccc(-c2cc3c(c4c2ccn4C)C2CCC3C2)cn1` (configuration not stated), 3.78%; that for `CN1OC[C@@H]2CN(C(=O)c3cccnc3)[C@H](c3ccc(N4CCCCC4)cc3)C[C@@H]21`, -0.12%.
Turning to `NC(=O)C1(N2CCCC2)CCN(Cc2ccccc2)CC1`, the inhibition is 2.73%.
The result for `O=C(CN1CCN(c2ccc(F)cc2)CC1)Nc1cccc(C(F)(F)F)c1` reads -30.1%.
In the case of `O=C(NCC(=O)N(Cc1cccs1)C(C(=O)NC1CCCCC1)c1ccco1)c1cccs1` (configuration not stated), the inhibition is 35.6% (active).
The result for `CC(C)CN(C(=O)c1ccc2c(c1)OCO2)C1CCS(=O)(=O)C1` (configuration not stated) reads 6.67%; that for `CN(C)CCOC1c2ccccc2-c2ccccc21`, 12.7%.
The result for `O=c1c2c(ncn1Cc1ccccc1)nc1n2CCC1` reads -9.57%.
The result for `O=C(Nc1ccc(S(=O)(=O)N2CCCCC2)cc1)C1CC(=O)N(c2ccc(F)cc2)C1` (configuration not stated) reads -6.03%; that for `FC(F)(F)c1cccc(N/N=C/c2ccccc2)c1`, -6.47%.
For the compound `CC(=O)Nc1cc(-c2ccc(N3CCN(C)CC3)cc2)cn2c(-c3ccc(F)cc3)cnc12`, the inhibition was -18.1%.
The result for `O=C(Nc1cccc2c1N(C(=O)c1ccco1)CCC2)c1ccco1` reads -11.2%.
On to `Cn1c(SCC(=O)N2CCCc3ccccc32)nc2ccccc2c1=O`, for which the inhibition was 31.9% (active).
The result for `CC(C)(C)Cc1c(C2CCCCC2)nc2ccc(Br)cn12` reads -23.6%; that for `COc1ccc(-c2csc3ncnc(N4CCN(S(=O)(=O)c5ccccc5C#N)CC4)c23)cc1`, -2.61%; that for `CNS(=O)(=O)c1cnccc1N1CCN(c2cccc(C)c2)CC1`, -21.3%.
The result for `CC/C(=N\NC(=S)NC(C)C)c1ccc(OC(F)F)cc1` reads 8.57%.
The result for `Cc1ccc(S(=O)(=O)NCCC(=O)NC2CCN(Cc3ccccc3)CC2)cc1` reads -6.1%; that for `CCN1CN(Cc2ccccc2)CNC1=S`, 0.26%.
As for `COc1c(C)cc(C(O)c2ncc(-c3cccc(C(F)(F)F)c3)[nH]2)cc1C` (configuration not stated), the inhibition is -5.01%.
As to `C=CCOC(=O)C1=C[C@@H](c2ccc3c(c2)OCO3)C[C@@H](OCCCCO)O1`, the inhibition was -1.17%.
In the case of `CN1C=CC=C/C1=C1\SC(=S)N(Cc2ccccc2)C1=O`, the inhibition was 19.7%.
The result for `Cc1nn(Cc2ccc(C(=O)N3N=C(C(F)F)CC3(O)C(F)F)cc2)c(C)c1[N+](=O)[O-]` (configuration not stated) reads -0.52%.
The result for `COC(C)(C)[C@]12CC(O)(C(C)C)ON1[C@H]1CCCCC1N2O` (some centres not stated) reads 2.96%; that for `CC(C)C(c1nnnn1C(C)(C)C)N1CCN(Cc2cccnc2)CC1` (configuration not stated), -13.5%.
The result for `CC(=O)N[C@H]1[C@H]([C@H](O)[C@H](O)CO)OC(C(=O)O)=C[C@@H]1O` reads -23.4%; that for `COc1ccccc1S(=O)(=O)NCc1ccc(C(=O)N(C)Cc2ccc(F)cc2)cc1`, -14.8%; that for `CC1(C)CC(=O)C=C(N2CCOCC2)C1`, -7.94%.
`CN[C@H]1C[C@H]2c3cc(Oc4ccccc4C)ccc3CCN2C(=O)[C@H]1[C@H](C)O`: the inhibition is -8.68%.
The result for `O=C(c1cc(Cl)cc(Cl)c1)N1CCC(=O)N(C(COCc2ccccc2)Cc2ccccc2)CC1` (configuration not stated) reads 7.3%; that for `C[C@H](NC(=O)CC[C@H]1O[C@@H](n2ccc(=O)[nH]c2=O)[C@H](O)[C@@H]1O)c1cccc2ccccc12`, -22.7%; that for `Cc1cccc(NS(=O)(=O)c2ccc([N+](=O)[O-])cc2)n1`, -16.4%.
The result for `C/C=C(\C)C(=O)NCCN1C2=NC[C@H](Cc3ccc(O)cc3)N2C[C@@H]1Cc1ccc(OC)cc1` reads -3.4%; that for `CCN1CCN(c2c(Cl)cccc2NC(=O)c2ccc(Br)o2)CC1`, 33% (active); that for `CC(C)C[C@H]1CN([C@@H](Cc2ccccc2)CN2CCC[C@@H]2CN2C(=O)C(=O)NC[C@@H]2Cc2ccc(O)cc2)C(=O)C(=O)N1CCc1ccccc1`, 6.28%.
As for `CC(C(=O)c1ccc(-c2ccccc2)cc1)[n+]1cccc(Br)c1` (configuration not stated), the inhibition was 35.1% (active).
The result for `COc1ccc([N+](=O)[O-])cc1C1NN=C(c2cccc3ccccc23)S1` (configuration not stated) reads -11%; that for `CC1=C(C(=O)N(C(C)C)C(C)C)CC(CC(=O)NCC2CCCCC2)C(=O)N1Cc1ccccc1` (configuration not stated), -28.2%; that for `CNS(=O)(=O)c1ccc(N2CCCC2=O)c([N+](=O)[O-])c1`, -23.5%.
The result for `CCc1cccc(NC(=O)COC(=O)C2CCN(c3ccc(C(F)(F)F)cn3)CC2)c1` reads 2.01%; that for `Cc1ccc(N(Cc2cc3ccccc3[nH]c2=O)C(=O)c2cccs2)cc1`, -3.76%; that for `CCCN(CCC)S(=O)(=O)c1cc2c(cc1Br)CCN2C(=O)CC`, -3.69%.
The result for `C=CCSc1nsc(NC(=O)Nc2cccc(C(C)=O)c2)n1` reads 38.7% (active); that for `NC(Cc1ccc(F)cc1)c1csc(Nc2nncc3ccccc23)n1` (configuration not stated), -3.42%; that for `CN(C)Cc1ccc(F)cc1Sc1cc(Cl)ccc1Cl`, 91.5% (active).
Consider `C[C@H]1CN([C@@H](C)CO)S(=O)(=O)c2ccc(Br)cc2O[C@H]1CN(C)C(=O)c1cnccn1`, for which the inhibition is -4.86%.
The result for `Nc1ncnc2c1ncn2[C@@H]1O[C@H](C(=O)NS(=O)(=O)c2c(Cl)nc3sccn23)[C@@H](O)[C@H]1O` reads -32.1%; that for `CC[C@@H](C)[C@@H]1CN([C@@H](C)CN2CCC[C@H]2CN2C(N)=NC[C@H]2C(C)C)C(=N)N1CCc1ccc(Cl)c(Cl)c1`, 16.5%.
The result for `CC(=O)Nc1ccc(CN2CCC(Oc3ccc(C(=O)N4CCCC4)cc3)CC2)cc1` reads 53.8% (active).
Regarding `COC(CCN(C)C)(c1ccccc1)c1ccccc1`, the inhibition is 60.4% (active).
The result for `COc1ccccc1C(=O)Nc1ccc(C)c(S(=O)(=O)N2CCCCC2)c1` reads 5.17%.
Take `N/C(=N\OC(=O)Nc1ccccc1)c1ccno1`: the inhibition was -25%.
The result for `Cc1nnc(SC(C)C(=O)c2c[nH]c3ccccc23)n1C1CC1` (configuration not stated) reads 2.35%; that for `COC(=O)c1ccc2c(c1)S(=O)(=O)NC(=NCCCN1CCOCC1)S2`, -10.8%; that for `CCCCC[C@H]1CN(C2CCCCC2)C(=O)[C@@H]1CC(=O)NCc1ccc(OC)cc1`, -1.3%.
As to `COC(=O)c1ccc(CNC(=O)c2ccc(S(=O)(=O)N3CCCCCC3)cc2)cc1`, the inhibition was -11.2%.
The result for `CCn1c(C(C)C)n[nH]c1=S` reads -7.45%; that for `Cc1ccc(-c2ccc(=O)n(Cc3ccc(F)cc3Cl)n2)cc1`, -14.4%.

These data come from PubChem BioAssay AID588852 (The Scripps Research Institute Molecular Screening Center, 2011).
